The values below come from PubChem BioAssay (NCATS).

Records with an inconclusive call do not appear. Activity calls are given as the source filed them. Unless noted, calls follow the shape of the dose curve; as a rule, active = well fitted curve in the direction sought with a large enough effect; inconclusive = small, poorly fitted or top-dose-only effect, or another doubt; inactive = no such curve, though single readings can be large; an effect the other way counts as inactive or inconclusive. A value given as a limit tells only on which side of the number the result lay.

Assay [1] is described as follows: AP1 Signaling Pathway (AID 357; active = well fitted curve in either direction with a large enough effect, not every such curve was filed as active;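 also: ME-180 reporter cells stimulated with EGF at its EC50 level; % is scaled to controls: 0 for no effect and ±100 for the full control effect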). The gist of the method: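 In this screen, ME-180 cells in Opti-MEM with 0.5% dialyzed FBS received EC50 EGF and compound titrations for 5 h. AP-1 reporter beta-lactamase was detected via CCF4 ratio, giving AC50 for positive and negative modulators.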
Assay [2] deals with Cytochrome P450 1A2 (Homo sapiens) (UniProt P05177). Description: p450-cyp1a2 (AID 410; calls by dose curve; also: potency is read from the fitted curve at half-maximal effect;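 as to activity change, negative = inhibition: -100% = full effect of reference inhibitor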). The method in brief: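 Luminescent readout of luciferin formed from Luciferin-ME by human CYP1A2; data normalized against complete inhibition by 57 uM furafylline. Enzyme 20nM, substrate 100uM at Km, 100mM KPO4 buffer, 60 min reaction at room temperature.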
Cytochrome P450 1A2 (Homo sapiens), sequence (P05177 whole entry, looked up): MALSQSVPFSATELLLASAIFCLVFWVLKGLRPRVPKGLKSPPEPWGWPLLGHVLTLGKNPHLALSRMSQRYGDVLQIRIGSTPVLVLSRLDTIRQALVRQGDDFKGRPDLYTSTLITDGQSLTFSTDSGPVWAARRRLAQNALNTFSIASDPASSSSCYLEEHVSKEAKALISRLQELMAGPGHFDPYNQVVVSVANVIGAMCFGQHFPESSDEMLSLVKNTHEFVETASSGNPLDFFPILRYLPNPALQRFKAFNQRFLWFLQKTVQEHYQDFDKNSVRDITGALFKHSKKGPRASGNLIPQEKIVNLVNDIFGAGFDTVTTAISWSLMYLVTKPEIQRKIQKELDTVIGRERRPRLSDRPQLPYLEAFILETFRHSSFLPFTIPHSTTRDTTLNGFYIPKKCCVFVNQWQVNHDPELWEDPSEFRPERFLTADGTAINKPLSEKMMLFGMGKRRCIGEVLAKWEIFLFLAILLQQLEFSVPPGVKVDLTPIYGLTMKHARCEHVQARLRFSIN
The nature of assay [3]: NFAT Signaling Pathway (AID 444; active = well fitted curve in either direction with a large enough effect, not every such curve was filed as active;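 also: carbachol stimulus at about its EC50 of 1 µM final; % is scaled to controls: 0 for no effect and ±100 for the full control effect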). The following applies: Jurkat NFAT-bla M1, carbachol, beta-lactamase ratio, 5 h; at 17.2 µM (top of the series) unless noted. The method in brief:
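Jurkat cells carrying an NFAT-driven β-lactamase reporter and co-transfected muscarinic M1 receptor were treated with compound plus carbachol (1 uM final, an EC50 level) for 5 h at 37 °C. CCF4 loading followed for 1 h at RT; 460/530 nm ratio gave %activity.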

Assay [4] is described as follows: Stat Signaling Pathway (AID 446; active = well fitted curve in either direction with a large enough effect, not every such curve was filed as active;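 also: ME-180 cervical cancer cells given 40 pM IL-6 alongside compound; SIE-controlled beta-lactamase reporter measured as 460/530 nm FRET emission ratio; % is scaled to controls: 0 for no effect and ±100 for the full control effect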). The method in brief: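 ME-180 SIE-bla cells; overnight plating; cpd + IL-6 40 pM, 5 h, 37 C; LiveBLAzer 2.5 h RT; 460/530 nm emission ratio. Normalized to 300 pM IL-6 and 125 nM JAK inhibitor controls.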
The target in assay [5] is Glucocorticoid receptor (Homo sapiens) (UniProt P04150). Description: GR-GFP Redistribution (AID 450;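 active = compounds whose dose series gives a full or clear partial fitted curve of increased nuclear translocation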; also: potency is read from the fitted curve at half-maximal effect). The following applies: U2OS GR-GFP nuclear translocation, laser cytometry, 2 h.
Glucocorticoid receptor (Homo sapiens), sequence (P04150 whole entry, looked up): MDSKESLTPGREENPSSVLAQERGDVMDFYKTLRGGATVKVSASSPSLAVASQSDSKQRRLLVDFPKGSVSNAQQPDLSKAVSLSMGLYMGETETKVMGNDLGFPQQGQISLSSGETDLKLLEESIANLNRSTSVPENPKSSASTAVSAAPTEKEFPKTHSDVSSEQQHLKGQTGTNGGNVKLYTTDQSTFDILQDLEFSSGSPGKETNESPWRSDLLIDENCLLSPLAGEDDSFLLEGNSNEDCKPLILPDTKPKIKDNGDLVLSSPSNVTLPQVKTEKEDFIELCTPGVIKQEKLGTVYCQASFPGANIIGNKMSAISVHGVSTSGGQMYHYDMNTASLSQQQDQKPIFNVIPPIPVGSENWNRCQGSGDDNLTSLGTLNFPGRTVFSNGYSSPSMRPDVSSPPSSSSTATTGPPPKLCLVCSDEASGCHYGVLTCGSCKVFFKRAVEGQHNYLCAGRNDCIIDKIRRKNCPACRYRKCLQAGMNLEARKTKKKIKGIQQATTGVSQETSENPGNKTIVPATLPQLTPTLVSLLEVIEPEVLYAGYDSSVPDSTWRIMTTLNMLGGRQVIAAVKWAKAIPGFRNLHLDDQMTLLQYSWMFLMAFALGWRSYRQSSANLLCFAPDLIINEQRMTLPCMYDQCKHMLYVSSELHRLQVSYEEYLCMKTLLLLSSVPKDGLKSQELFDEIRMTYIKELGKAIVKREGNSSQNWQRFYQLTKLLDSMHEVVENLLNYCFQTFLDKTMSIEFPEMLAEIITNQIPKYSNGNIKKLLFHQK
Assay [6] shares this target. Description: GR-EFC Redistribution (AID 451; calls by dose curve; also: potency is read from the fitted curve at half-maximal effect). Particulars: CHO-K1 GR-EFC translocation, beta-gal luminescence, 2 h. The gist of the method:
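CHO-K1 cells stably expressing nuclear-localized β-gal enzyme acceptor and GR fused C-terminally to the enzyme donor fragment; ligand-driven nuclear translocation restores β-gal by complementation. Compounds titrated up to 46 uM final, 2 h at 37 °C; luminescence read.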

Assay [7] concerns the target Mitogen-activated protein kinase 10 (Mus musculus) (UniProt Q61831). Description: JNK3 AlphaScreen Assay (AID 530; active = well fitted curve in either direction with a large enough effect, not every such curve was filed as active;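 also: kinase came from lysate of stimulated human HepG2 cells; signal reports phosphorylation of biotinylated GST-cJun 1-79 at Ser73 with 10 µM ATP; % is scaled to controls: 0 for no effect and ±100 for the full control effect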). The gist of the method:
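Inhibitors reduce antibody binding to phosphorylated biotin-cJun, lowering AlphaScreen luminescence. Lysates from HepG2 cells pre-activated by IL-1beta plus TNF-alpha supplied JNK3; compounds were titrated.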
(In general: In Alpha technology, singlet oxygen from a donor bead excites a nearby acceptor bead.)

Assay [8] has as its target 3',5'-cyclic-AMP phosphodiesterase 4B (Homo sapiens) (UniProt Q07343). Description: qHTS Assay for Inhibitors of PDE-IV (AID 607; active = well fitted activation curve with a large enough effect in the main read-out, with a control signal flat, not every such curve was filed as active; also: % of control where 0% means no effect). The gist of the method: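 ACTOne HEK293 cells carry a modified cAMP-gated CNG channel and express endogenous PDE4; plated 1000 cells/well, compounds up to 22.9 uM final. Membrane-potential dye fluorescence (ex 535/em 590) was read; parental cells received 10 uM forskolin + 100 uM RO 20-1724.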
In general terms: Quantitative high-throughput screening tests each substance at several concentrations.

Assay [9] is described as follows: qHTS Assay for Lipid Storage Modulators (AID 1519; calls by dose curve). The following applies: Drosophila S3 cells, BODIPY lipid droplet/cell ratio, laser cytometry, cells loaded with oleic acid; for activity change, negative = inhibition: at 25.7 µM (top of the series). The method in brief:
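Cells seeded at 5,000 per well were treated with compounds over a concentration series and loaded with oleic acid (400 uM, as added). Lipid droplet fluorescence (488 nm excitation, 500-530 nm channel) was read by laser-scanning cytometry and normalized to 20 uM Triacsin C.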

Assay [10] has as its target Ubiquitin carboxyl-terminal hydrolase 1 (Homo sapiens) (UniProt O94782). Description: Inhibitors of USP1/UAF1: Pilot qHTS (AID 504865).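 Also: rhodamine fluorescence freed from ubiquitin-rhodamine substrate followed over time; top concentration of the series differs between compounds; % is scaled to controls: 0 for no effect and ±100 for the full control effect; nearly all actives have a fitted effect of over 35% in size.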 The gist of the method:
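Enzyme-free wells gave the negative control, while test wells held 1nM USP1/UAF1 preincubated with compound for 15 min at room temperature. Ub-Rho at 150nM final started the reaction, and fluorescence at 480/540 nm was recorded kinetically.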

Assay [11] concerns the target Luciferin 4-monooxygenase (Photinus pyralis) (UniProt P08659). Description: Biochemical firefly luciferase enzyme assay for NPC (AID 624030).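 Also: purified P. pyralis luciferase at 10 nM with luciferin and ATP substrate; 0% = DMSO and -100% = full luciferase inhibition by PTC124 control; nearly all actives have a fitted effect of over 70% in size.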 The gist of the method:
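Counter-screen for direct inhibition of the luciferase enzyme by approved-drug library compounds, run at 10 nM enzyme in 50 mM Tris acetate (final). Luminescence was read within 5 min of enzyme-buffer addition and normalized to PTC124 versus DMSO (0%).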

A short description of assay [12]: S16 Schwann cell viability assay (CellTiter-Glo assay) (AID 624031).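 Also: cellular ATP luminescence as a viability measure; plate controls were DMSO-treated cells for no effect and cell-free wells for full effect; nearly all actives have a fitted effect of over 70% in size.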 The method in brief:
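This viability control uses native rat S16 Schwann cells grown in DMEM plus 10% FBS. After a 24 h compound treatment at 37 °C, CellTiter-Glo luminescence reports ATP content, scaled against DMSO-treated and cell-free wells.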

Assay [13] can be described thus: qHTS profiling for inhibitors of Plasmodium falciparum proliferation (AID 504749).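 Also: 0% = DMSO vehicle and full inhibition = artemisinin control; nearly all actives have a fitted effect of over 60% in size.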 The following applies: P. falciparum in erythrocytes, SYBR Green DNA, 72 h, at 12.8 µM (top of the series). The method in brief: (§1)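 Parasite proliferation within erythrocytes, 72 h exposure. Endpoint: SYBR Green I fluorescence after overnight lysis at room temperature. Controls: 0.29 uM artemisinin, DMSO.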

The next assay deals with C2A. The assay is described as above. Particulars: P. falciparum in erythrocytes, SYBR Green DNA, 72 h; series mostly up to 12.8 µM. The method in brief: as §1
Another assay has as its system CP191. Described as above. The following applies: P. falciparum in erythrocytes, SYBR Green DNA, 72 h; series mostly up to 12.8 µM. The method in brief: as §1
For another assay, the system named is CP256. The description is as above. The following applies: P. falciparum in erythrocytes, SYBR Green DNA, 72 h; series mostly up to 12.8 µM. The method in brief:
as §1

A further assay relates to CP262. Described as above. Particulars: P. falciparum in erythrocytes, SYBR Green DNA, 72 h; series mostly up to 12.8 µM. The method in brief: as §1
Another assay concerns CP268. Described as above. Particulars: P. falciparum in erythrocytes, SYBR Green DNA, 72 h; series mostly up to 12.8 µM. The gist of the method:
as §1

Another assay concerns JCK. Described as above. The following applies: P. falciparum in erythrocytes, SYBR Green DNA, 72 h; series mostly up to 12.8 µM. The gist of the method:
as §1

Another assay concerns SC27B. The description is as above. The following applies: P. falciparum in erythrocytes, SYBR Green DNA, 72 h; series mostly up to 12.8 µM. The method in brief: as §1
[14] abbreviates: measured here: cell count channel max response.
[15] abbreviates: measured here: lipid channel max response.

Ubiquitin carboxyl-terminal hydrolase 1 (Homo sapiens), sequence (O94782 whole entry, looked up): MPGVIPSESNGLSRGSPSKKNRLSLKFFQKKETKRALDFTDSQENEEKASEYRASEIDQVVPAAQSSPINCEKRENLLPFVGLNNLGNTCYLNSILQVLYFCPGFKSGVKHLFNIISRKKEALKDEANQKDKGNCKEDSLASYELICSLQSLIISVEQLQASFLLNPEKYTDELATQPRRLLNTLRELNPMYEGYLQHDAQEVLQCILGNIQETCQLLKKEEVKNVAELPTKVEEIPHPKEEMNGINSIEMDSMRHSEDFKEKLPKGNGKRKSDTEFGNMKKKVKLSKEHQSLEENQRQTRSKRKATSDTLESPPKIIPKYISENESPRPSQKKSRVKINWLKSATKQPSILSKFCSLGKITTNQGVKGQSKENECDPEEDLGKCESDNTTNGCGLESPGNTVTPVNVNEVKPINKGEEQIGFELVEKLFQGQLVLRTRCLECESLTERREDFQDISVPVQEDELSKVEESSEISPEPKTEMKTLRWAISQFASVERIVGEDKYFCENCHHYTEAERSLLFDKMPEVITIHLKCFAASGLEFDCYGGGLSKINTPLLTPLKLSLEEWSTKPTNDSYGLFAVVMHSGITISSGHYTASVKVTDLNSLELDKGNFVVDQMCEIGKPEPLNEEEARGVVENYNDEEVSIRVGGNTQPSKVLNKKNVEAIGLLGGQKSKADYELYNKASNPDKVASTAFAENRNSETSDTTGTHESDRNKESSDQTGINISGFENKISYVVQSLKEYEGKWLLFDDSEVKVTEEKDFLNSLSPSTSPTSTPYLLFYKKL
Luciferin 4-monooxygenase (Photinus pyralis), sequence (P08659 whole entry, looked up): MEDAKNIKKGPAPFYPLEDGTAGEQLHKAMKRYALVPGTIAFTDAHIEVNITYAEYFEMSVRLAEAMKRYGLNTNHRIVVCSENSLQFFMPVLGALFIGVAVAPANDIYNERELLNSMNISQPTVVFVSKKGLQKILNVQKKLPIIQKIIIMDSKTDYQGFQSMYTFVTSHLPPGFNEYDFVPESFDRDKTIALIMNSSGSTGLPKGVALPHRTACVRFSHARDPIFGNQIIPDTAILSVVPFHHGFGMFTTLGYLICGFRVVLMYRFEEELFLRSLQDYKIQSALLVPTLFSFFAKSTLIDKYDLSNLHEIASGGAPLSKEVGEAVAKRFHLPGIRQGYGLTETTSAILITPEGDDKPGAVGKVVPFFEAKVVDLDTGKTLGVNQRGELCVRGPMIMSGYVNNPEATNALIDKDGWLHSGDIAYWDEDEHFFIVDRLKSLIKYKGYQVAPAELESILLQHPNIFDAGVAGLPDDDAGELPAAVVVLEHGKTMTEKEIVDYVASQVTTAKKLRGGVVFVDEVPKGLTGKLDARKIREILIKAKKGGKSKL
3',5'-cyclic-AMP phosphodiesterase 4B (Homo sapiens), sequence (Q07343 whole entry, looked up): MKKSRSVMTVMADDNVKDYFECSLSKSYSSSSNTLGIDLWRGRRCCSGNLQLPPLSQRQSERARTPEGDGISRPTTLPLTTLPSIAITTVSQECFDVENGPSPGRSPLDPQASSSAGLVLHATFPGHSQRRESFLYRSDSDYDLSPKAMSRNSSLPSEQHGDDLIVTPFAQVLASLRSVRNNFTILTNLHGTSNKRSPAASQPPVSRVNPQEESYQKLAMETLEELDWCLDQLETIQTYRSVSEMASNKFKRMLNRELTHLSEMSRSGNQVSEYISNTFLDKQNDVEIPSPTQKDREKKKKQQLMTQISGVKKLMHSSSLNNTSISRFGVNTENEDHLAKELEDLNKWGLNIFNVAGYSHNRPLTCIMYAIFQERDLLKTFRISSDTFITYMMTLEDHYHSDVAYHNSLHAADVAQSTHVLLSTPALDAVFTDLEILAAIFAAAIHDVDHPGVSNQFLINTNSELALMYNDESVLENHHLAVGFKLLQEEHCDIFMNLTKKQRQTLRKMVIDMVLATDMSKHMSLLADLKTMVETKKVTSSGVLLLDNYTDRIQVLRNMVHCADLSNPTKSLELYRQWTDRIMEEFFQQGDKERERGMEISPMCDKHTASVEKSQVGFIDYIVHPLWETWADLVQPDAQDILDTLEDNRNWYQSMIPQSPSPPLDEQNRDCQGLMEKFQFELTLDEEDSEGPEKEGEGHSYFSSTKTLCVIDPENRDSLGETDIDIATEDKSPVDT

As for `C[C@@H]1O[C@H](O[C@@H]2[C@@H](Oc3cc(O)c4c(c3)O[C@H](c3ccc(O)cc3)CC4=O)O[C@@H](CO)[C@@H](O)[C@H]2O)[C@@H](O)[C@H](O)[C@@H]1O`, the call in assay [1], in assay [4] and in assay [8] was inactive. The Potency result in assay [2], in assay [7] and in assay [10] was “inactive” in each case. Also, the activity change, negative = inhibition is -5.97% (inactive) in assay [3] and -1.64% (inactive) in assay [9]. For the same molecule, the Potency in assay [5] and in assay [6] was > 20.6 µM (inactive) in each case. For the same molecule, the max response in assay [9] (setting [14]) is -4.7%; in assay [9] (setting [15]), -6.11%.
Consider `CC[N+](CC)(CC)CC[C@](O)(c1ccccc1)C1CCCCC1`, for which the result in [1], in assay [4], in assay [8] and in assay [12] was inactive. Besides, the Potency result (in [2]; in assay [7]; in [10]; in assay [11]; with C2A; in the assay on CP191) was “inactive” each time. The Potency entry in the assay with CP256, with CP262, in the assay on CP268, with JCK and in the assay with SC27B was “inactive” in each case. In addition, the activity change, negative = inhibition in assay [3] was -68.8% (active); in assay [9] it was -1.33% (inactive). The Potency in [5] and in assay [6] was > 20.6 µM (inactive) throughout. In addition, the max response is -17.2% in assay [9] (setting [14]) and -19.8% in assay [9] (setting [15]). Besides, the activity, negative = inhibition in assay [13] (parasite line B) was -24.4% (inactive).
As for `O=C1O[C@H](CN2CCOCC2)CN1/N=C\c1ccc([N+](=O)[O-])o1`, the outcome in [1], in assay [4] and in [12] was inactive. Moreover, the Potency entry (in assay [2]; in [7]; in assay [10]; in [11]; in the assay with C2A; in the assay on CP191) was “inactive” each time. Also, the Potency entry with CP256, with CP262, in the assay with CP268, with JCK and in the assay with SC27B was “inactive” in each case. Further, the activity change, negative = inhibition in assay [3] is -16.1% (inactive); in [9] it was -9.12% (inactive). The Potency in assay [5] and in assay [6] was > 20.6 µM (inactive) each time. The max response in [9] (setting [14]) was -19.2%; in assay [9] (setting [15]), -26.5%.
In the case of `CC[C@H](C)C(=O)O[C@@H]1C[C@H](C)C=C2C=C[C@H](C)[C@@H](CC[C@H]3C[C@@H](O)CC(=O)O3)[C@H]21`, the molecule was classed as inactive in [1] and in assay [4]. Besides, the Potency result in assay [2], in [7] and in [10] was “inactive” throughout. Moreover, the results for the activity change, negative = inhibition in assay [3] and in assay [9] were 11.4% (inactive) and -5.83% (inactive), respectively. Besides, the Potency in assay [5] and in assay [6] was > 20.6 µM (inactive) each time. In addition, the max response in [9] (setting [14]) is -1.87%; in [9] (setting [15]) it was -8.58%.
Turning to `C=CCOc1ccccc1OC[C@H](O)CNC(C)C`, the result in assay [1], in [4], in assay [8] and in assay [12] was inactive. Besides, the figures for the Potency in assay [2], in assay [5] and in assay [6] were 5.01 µM (active), > 20.6 µM (inactive) and > 20.6 µM (inactive), respectively. For the same molecule, the figures for the activity change, negative = inhibition in assay [3] and in assay [9] were -9.75% (inactive) and 2.07% (inactive), respectively. The Potency entry (in assay [7]; in assay [10]; in assay [11]; in the assay with C2A; in the assay on CP191; in the assay with CP262) was “inactive” in each case. For the same molecule, the Potency entry with CP268, with JCK and with SC27B was “inactive” throughout. Besides, the values for the max response in assay [9] (setting [14]) and in assay [9] (setting [15]) were -12.4% and -9.74%, respectively. Besides, the activity, negative = inhibition was -6.89% (inactive) in [13] (parasite line A) and -26.4% (inactive) in assay [13] (parasite line B).
